We go through eight compounds from PubChem BioAssay (EPA / NIEHS).

A structure can be active in one record and inactive in another. Activity calls are given as the source filed them. How the source made its calls: active means hit-call score of the fitted dose curve at least 0.9, where 1 is the maximum; inactive means score below 0.9.

As a reminder, the AC50 is the concentration at which the activity in the assay is half-maximal.

Test [1] can be described thus: BSK_3C_TissueFactor: BioMAP Diversity Plus: 3C Assay for Tissue Factor Biomarker Activity (AID 2282997). Conditions: BioMAP 3C HUVEC, tissue factor biomarker readout; actives raise or lower the signal. The procedure, abridged: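 Endothelial monolayers (human umbilical vein, primary) are dosed, incubated 24 h, and assayed for Tissue Factor by ELISA; DMSO serves as negative control for bidirectional fitting.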

Read-out in test [2]: Interleukin-8 (IL8), CXCL8 (gene 3576)
Put plainly: BSK_3C_IL8: BioMAP Diversity Plus: 3C Assay for Interleukin-8 (IL8) Biomarker Activity (AID 2283020). Conditions: primary human endothelial cells (HUVEC); actives raise or lower the signal. The procedure, abridged:
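Human vascular endothelial cells (umbilical vein) in the 3C system; IL-8 level detected by ELISA at 24 h post-dose, with DMSO as baseline.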

Read-out in test [3]: Thrombomodulin, THBD (gene 7056)
Kind of test: BSK_3C_Thrombomodulin: BioMAP Diversity Plus: 3C Assay for Thrombomodulin Biomarker Activity (AID 2283029). The note with it: primary human endothelial cells (HUVEC); actives raise or lower the signal. The procedure, abridged:
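Thrombomodulin ELISA, human primary HUVEC, 24 h post-dose; data fitted in both directions relative to DMSO.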

Read-out in test [4]: Urokinase-type plasminogen activator receptor (uPAR), PLAUR (gene 5329)
Put plainly: BSK_4H_uPAR: BioMAP Diversity Plus: 4H Assay for Urokinase-type plasminogen activator receptor (uPAR) Biomarker Activity (AID 2283030). The note with it: primary human endothelial cells (HUVEC); actives raise or lower the signal. In short, it runs like this: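 Endpoint derived via bidirectional curve fitting against DMSO baseline; readout was ELISA detection of uPAR on umbilical vein endothelial cells at 24 h post-treatment, with SRB-stained parallel cultures assessing cytotoxicity.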

Read-out in test [5]: Monokine induced gamma interferon (MIG), CXCL9 (gene 4283)
Put plainly: BSK_CASM3C_MIG: BioMAP Diversity Plus: CASM3C Assay for Monokine induced gamma interferon (MIG) Biomarker Activity (AID 2283048).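 Further: MIG protein level measured by ELISA.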 The note with it: primary human coronary artery smooth muscle cells; actives raise or lower the signal.

Read-out in test [6]: serum amyloid A (SAA), SAA1 (gene 6288)
Put plainly: BSK_CASM3C_SAA: BioMAP Diversity Plus: CASM3C Assay for serum amyloid A (SAA) Biomarker Activity (AID 2283049).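 Further: SAA protein level quantified by ELISA.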 Conditions: primary human coronary artery smooth muscle cells; actives raise or lower the signal.

Read-out in test [7]: Thrombomodulin, THBD (gene 7056)
Kind of test: BSK_CASM3C_Thrombomodulin: BioMAP Diversity Plus: CASM3C Assay for Thrombomodulin Biomarker Activity (AID 2283051).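 Further: thrombomodulin protein level measured by ELISA 24 h after dosing.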 The note with it: primary human coronary artery smooth muscle cells; actives raise or lower the signal.

Read-out in test [8]: Vascular cell adhesion molecule 1 (VCAM1), VCAM1 (gene 7412)
Put plainly: BSK_CASM3C_VCAM1: BioMAP Diversity Plus: CASM3C Assay for Vascular cell adhesion molecule 1 (VCAM1) Biomarker Activity (AID 2283055).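 Further: VCAM-1 protein level quantified by ELISA on the cells.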 Conditions: primary human coronary artery smooth muscle cells; actives raise or lower the signal.

Read-out in test [9]: Interleukin-8 (IL8), CXCL8 (gene 3576)
Kind of test: BSK_LPS_IL8: BioMAP Diversity Plus: LPS Assay for Interleukin-8 (IL8) Biomarker Activity (AID 2283078). Conditions: primary human HUVEC with PBMC; actives raise or lower the signal. In short, it runs like this: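 In this LPS system, chemical-treated human umbilical vein endothelium/PBMC co-cultures were harvested at 24 h for IL-8 ELISA.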

Read-out in test [10]: Monocyte Chemoattractant Protein-1 (MCP1), CCL2 (gene 6347)
Kind of test: BSK_hDFCGF_MCP1: BioMAP Diversity Plus: hDFCGF Assay for Monocyte Chemoattractant Protein-1 (MCP1) Biomarker Activity (AID 2284285). The note with it: primary human foreskin fibroblasts. In short, it runs like this:
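Human foreskin fibroblasts (hDFCGF system) were exposed to compound and secreted MCP-1 was measured by ELISA after 24 hours. Activity was fitted relative to DMSO. Cytotoxicity was checked by SRB total-protein staining in parallel cultures.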

Test [11] in a line: ATG_CRE_CIS: Attagene CIS-FACTORIAL HepG2 Assay for human cAMP Responsive Element (CRE) binding protein 3 (AID 2282926). The note with it: HepG2 CRE cis-reporter, Attagene multiplexed mRNA; actives raise or lower the signal. In short, it runs like this: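 Transfected HepG2 were treated for 24 hours, then RNA was extracted and reporter cDNA amplified with sequence-specific primers. Labelled fragments were separated by capillary electrophoresis, and the CRE signal was fitted bidirectionally with DMSO as baseline.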

Test [12] in a line: ATG_DR4_LXR_CIS: Attagene CIS-FACTORIAL HepG2 Assay for human Liver X Receptor (LXR), DR4 submotif (AID 2282929). The note with it: HepG2 Attagene DR4 cis-reporter, mRNA transcription; actives raise or lower the signal. The procedure, abridged:
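DR4 cis-reporter in HepG2, 24 h exposure. Detection: RT-PCR, 6-FAM labelling, CE fragment analysis. Endpoint fitted bidirectionally, DMSO = baseline.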

Test [13] can be described thus: ATG_AP_1_CIS: Attagene CIS-FACTORIAL HepG2 Assay for human Activator Protein 1 (AP-1) (AID 2282931). The note with it: HepG2 Attagene cis-factorial AP-1 reporter mRNA; actives raise or lower the signal. In short, it runs like this:
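Cis-regulated reporter units transiently expressed in HepG2 report endogenous transcription-factor activity. Signal: reporter mRNA at 24 h, via RT-PCR and fluorescent capillary electrophoresis. Endpoint derived by bidirectional fitting, DMSO as negative control.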

In test [14] the target is Hepatocyte nuclear factor 3-beta (Homo sapiens) (UniProt Q9Y261). Put plainly: ATG_FoxA2_CIS: Attagene CIS-FACTORIAL HepG2 Assay for human Forkhead box A2 (FOXA2) (AID 2282942). The note with it: HepG2 cis-reporter transcription factor activity, 24 h; actives raise or lower the signal. In short, it runs like this: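 Measured: reporter mRNA induction or loss in HepG2 transiently carrying multiple cis-regulated reporter units, 24 h after dosing. Quantified by RT-PCR plus capillary electrophoresis, normalised to DMSO.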
Sequence of Hepatocyte nuclear factor 3-beta (Homo sapiens) (Q9Y261 whole entry, looked up): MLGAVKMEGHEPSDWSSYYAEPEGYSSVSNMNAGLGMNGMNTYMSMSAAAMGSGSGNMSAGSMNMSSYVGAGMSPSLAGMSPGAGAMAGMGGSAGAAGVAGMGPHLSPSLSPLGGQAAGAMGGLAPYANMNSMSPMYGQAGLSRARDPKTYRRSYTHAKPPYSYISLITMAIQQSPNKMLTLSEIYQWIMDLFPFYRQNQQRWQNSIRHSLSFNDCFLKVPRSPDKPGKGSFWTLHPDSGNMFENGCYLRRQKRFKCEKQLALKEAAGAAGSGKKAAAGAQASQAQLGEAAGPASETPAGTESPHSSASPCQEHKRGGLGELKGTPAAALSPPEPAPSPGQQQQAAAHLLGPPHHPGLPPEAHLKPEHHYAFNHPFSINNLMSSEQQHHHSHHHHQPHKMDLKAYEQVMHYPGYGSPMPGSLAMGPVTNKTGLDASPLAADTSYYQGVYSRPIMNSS

In test [15] the target is Heat shock factor protein 1 (Homo sapiens) (UniProt Q00613). Put plainly: ATG_HSE_CIS: Attagene CIS-FACTORIAL HepG2 Assay for human Heat Shock Transcription Factor 1 (HSE) (AID 2282953). Conditions: HepG2 HSE cis-reporter, Attagene RNA transcription; actives raise or lower the signal. In short, it runs like this: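 HepG2 cells transiently transfected with multiple reporter transcription units under cis-regulatory promoter control, measuring endogenous transcription factor activity. After 24 h chemical exposure, reporter mRNA quantified by RT-PCR, fluorescent labelling, HpaI digestion and capillary electrophoresis; bidirectional fit versus DMSO.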
Sequence of Heat shock factor protein 1 (Homo sapiens) (Q00613 whole entry, looked up): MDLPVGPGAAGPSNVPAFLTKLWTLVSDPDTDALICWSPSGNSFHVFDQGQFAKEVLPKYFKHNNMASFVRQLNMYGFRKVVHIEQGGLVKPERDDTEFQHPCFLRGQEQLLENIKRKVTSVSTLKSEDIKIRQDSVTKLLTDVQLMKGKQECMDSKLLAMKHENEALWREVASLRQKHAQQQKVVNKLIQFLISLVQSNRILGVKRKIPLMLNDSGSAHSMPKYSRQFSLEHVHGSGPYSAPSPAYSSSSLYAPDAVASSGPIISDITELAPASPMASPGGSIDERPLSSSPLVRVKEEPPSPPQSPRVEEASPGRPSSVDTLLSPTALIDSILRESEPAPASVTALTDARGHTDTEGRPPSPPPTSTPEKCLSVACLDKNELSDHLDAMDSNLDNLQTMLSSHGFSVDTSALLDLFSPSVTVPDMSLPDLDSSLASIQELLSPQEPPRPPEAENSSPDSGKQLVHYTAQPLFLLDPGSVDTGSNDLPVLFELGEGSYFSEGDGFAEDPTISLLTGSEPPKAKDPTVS

Test [16] in a line: ATG_RORE_CIS: Attagene CIS-FACTORIAL HepG2 Assay for human RAR-related Orphan Receptor Element (RORE) (AID 2282959). The note with it: HepG2 Attagene cis-factorial RORE reporter, mRNA; actives raise or lower the signal. In short, it runs like this:
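Transiently transfected HepG2 reporter cells were treated 24 h. Reporter transcripts were detected by RT-PCR and capillary electrophoresis, with bidirectional fitting against DMSO.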

The target in test [17] is Nuclear respiratory factor 1 (Homo sapiens) (UniProt Q16656). Put plainly: ATG_NRF1_CIS: Attagene CIS-FACTORIAL HepG2 Assay for human Nuclear Respiratory Factor 1 (NRF1) Orphan Gene (AID 2282987). Conditions: HepG2 NRF1 cis-element reporter, Attagene multiplex; actives raise or lower the signal. The procedure, abridged: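 Using DMSO as baseline, gain- or loss-of-signal was fitted for reporter mRNA levels in HepG2 cells transiently transfected with cis-regulated reporter units. Samples were taken 24 h after dosing and read by RT-PCR with capillary electrophoresis.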
Sequence of Nuclear respiratory factor 1 (Homo sapiens) (Q16656 whole entry, looked up): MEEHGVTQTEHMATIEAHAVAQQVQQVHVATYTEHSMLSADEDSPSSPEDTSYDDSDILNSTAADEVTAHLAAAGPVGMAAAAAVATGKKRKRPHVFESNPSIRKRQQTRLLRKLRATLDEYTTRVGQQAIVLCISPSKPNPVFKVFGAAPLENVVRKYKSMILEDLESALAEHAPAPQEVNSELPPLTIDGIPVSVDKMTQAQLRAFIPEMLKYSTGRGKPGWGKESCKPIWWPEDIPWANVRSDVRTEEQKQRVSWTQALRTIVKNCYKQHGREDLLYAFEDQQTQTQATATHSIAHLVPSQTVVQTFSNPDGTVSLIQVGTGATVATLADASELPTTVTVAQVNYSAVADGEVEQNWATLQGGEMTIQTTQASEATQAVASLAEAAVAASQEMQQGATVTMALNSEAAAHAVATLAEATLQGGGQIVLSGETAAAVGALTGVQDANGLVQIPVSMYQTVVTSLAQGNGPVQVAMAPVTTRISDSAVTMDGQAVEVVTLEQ

Test [18] in a line: ATG_NFI_CIS: Attagene CIS-FACTORIAL HepG2 Assay for human Nuclear Factor I (NFI) (AID 2282989). The note with it: HepG2 cis-regulatory reporter, NFI response element transcription; actives raise or lower the signal. The procedure, abridged:
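HepG2 cells transiently transfected with cis-element-driven multiplexed reporter transcription units, dosed for 24 h. Reporter mRNA quantified by RT-PCR, fluorescent labelling, HpaI digestion and capillary electrophoresis; bidirectional fit versus DMSO baseline.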

Test [19] is described as follows: ATG_NRF2_ARE_CIS: Attagene CIS-FACTORIAL HepG2 Assay for human Nuclear Factor Erythroid 2 Related Factor 2 (NFR2) response to Antioxidant Response Elements (ARE) (AID 2282992).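 On AC50: reporter mRNA level measured by RT-PCR and capillary electrophoresis fluorescence.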 The note with it: HepG2 Attagene ARE/NRF2 reporter, transcription factor activity; actives raise or lower the signal. In short, it runs like this:
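HepG2 cells transiently transfected with multiplexed cis-regulated reporter transcription units measure endogenous transcription factor activity. Reporter mRNA at 24 h is quantified by RT-PCR, fluorescent labelling and capillary electrophoresis, with bidirectional fitting relative to DMSO.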

The target of test [20] is Cellular tumor antigen p53 (Homo sapiens) (UniProt P04637). Kind of test: ATG_p53_CIS: Attagene CIS-FACTORIAL HepG2 Assay for human p53 Transcription Factor (AID 2282994). The note with it: HepG2 p53 cis-element reporter, Attagene mRNA; actives raise or lower the signal. In short, it runs like this:
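HepG2 cells transiently transfected with multiplexed cis-regulated reporter transcription units read endogenous TF activity. After 24 h compound exposure, reporter mRNA was quantified by RT-PCR, fluorescent labelling, HpaI digestion and capillary electrophoresis; bidirectional fits versus DMSO baseline.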

Sequence of Cellular tumor antigen p53 (Homo sapiens) (P04637 whole entry, looked up): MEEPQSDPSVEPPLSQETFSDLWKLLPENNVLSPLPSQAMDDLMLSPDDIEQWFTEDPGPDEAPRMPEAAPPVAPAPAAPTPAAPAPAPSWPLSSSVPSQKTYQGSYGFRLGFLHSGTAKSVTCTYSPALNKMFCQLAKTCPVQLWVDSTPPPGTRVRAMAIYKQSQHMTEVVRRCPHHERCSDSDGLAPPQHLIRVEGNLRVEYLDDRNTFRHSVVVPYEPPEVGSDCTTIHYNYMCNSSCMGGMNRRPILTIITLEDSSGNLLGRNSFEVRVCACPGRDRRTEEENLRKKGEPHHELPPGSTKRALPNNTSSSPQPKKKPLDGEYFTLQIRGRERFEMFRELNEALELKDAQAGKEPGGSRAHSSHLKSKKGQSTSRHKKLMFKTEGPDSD

On to `CCC[Si](OC(C)=O)(OC(C)=O)OC(C)=O`, for which the outcome in test [1], in [2], in [3], in test [4], in [5] and in test [6] was inactive. The outcome in test [7], in test [8], in [9] and in test [10] was inactive.

As to `COc1cc(CNC(=O)CCCC/C=C/C(C)C)ccc1O`, the outcome in test [1], in test [2], in test [3], in test [4], in test [5] and in test [6] was inactive. The result in [7], in test [8], in test [9] and in test [10] was inactive. Also, the AC50 in [3] is 15.1 µM (active); in test [10] it was 508 nM (active).

For `CN(C)N=Nc1ccccc1`, the compound was classed as inactive in test [11], in test [12], in [13], in [14], in test [15] and in [16]. In addition, the result in test [17], in test [18] and in test [20] was inactive. Besides, the concentration at half-maximal activity (AC50) in [19] is 177 µM (active).

`COc1ccc2ccccc2c1`: the call in [12], in [14], in test [15], in test [16] and in test [20] was inactive.

In the case of `CCO[Si](CCCN)(OCC)OCC`, the result in test [11], in [12], in [13], in test [14], in test [15] and in test [16] was inactive. The compound was called inactive in test [17], in test [18], in test [19] and in test [20].

Take `CCCc1c(OCCCCc2nn[nH]n2)ccc(C(C)=O)c1O`: the compound was called inactive in test [11], in test [12], in test [13], in test [14], in [15] and in test [17]. The call in test [18] and in test [20] was inactive. In addition, the AC50 is 33.2 µM (active) in test [16] and 100 µM (active) in test [19].

Turning to `O=C(C1CCCCC1)N1CC(=O)N2CCc3ccccc3C2C1` (configuration not stated), the compound was classed as inactive in test [11], in test [13], in [15], in [16], in test [17] and in [18]. Moreover, the compound was classed as inactive in test [19] and in [20].

Turning to `CC[N+](CC)(CC(=O)Nc1c(C)cccc1C)Cc1ccccc1`, the compound was classed as inactive in test [11], in [12], in test [13], in test [14], in [16] and in test [17]. Moreover, the outcome in test [18], in test [19], in test [1], in test [2], in test [3] and in test [4] was inactive. Moreover, the outcome in test [5], in test [6], in test [7] and in test [8] was inactive. Also, in [9], the concentration at half-maximal activity (AC50) was 182 nM (active).
